# Measured values published in PubChem BioAssay AID651946 (Broad Institute, 2012).
# Results with a measured potency or affinity are listed apart. Activity calls are given as the source filed them.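 The calls were made as follows: active = toxic compound whose fitted half-effect dose of signal loss is at most twice its top tested dose; inconclusive = flat fit losing 30 to 70% signal, or poor fit; inactive = the rest.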
# Experiment: HeLa cell viability loss – plate reader, dry powder, cytotoxicity control, dose response (AID 651946)
# Details: ATP luminescence (CellTiter-Glo), 48 h; series mostly up to 26 µM
row,Compound,outcome
1,c1ccc(CSc2nnc(-c3ccccc3)o2)cc1,inactive
2,Clc1ccc(-c2nnc(SCc3ccccc3)o2)cc1,inactive
3,COc1ccc(CSc2nnc(-c3ccccc3)o2)cc1,inactive
